From PubChem BioAssay come the findings set out here.

The inhibition is the drop in the measured response relative to a control, in per cent.

Active and inactive are the calls of the source.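 The calls were made as follows, unless noted: active = NADPH fluorescence slope more negative than the mean of all samples by about 3 SD, 99.7% confidence; inactive = the rest.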

The nature of assay [1]: inhibitors of E-selectin induction by TNFa, primary screen, imaging, HUVEC, immunofluorescence, MLSMR starter and 10KST1 sets (AID 487;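 active = visually confirmed hit in the image check and inhibition above 20%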;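 as to inhibition: signal is fraction of cell area covered by stained E-selectin grains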;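 as to nuclei count: 100% = median nuclei count of all wells on the same plate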). Conditions: HUVEC TNFalpha-induced E-selectin immunofluorescence imaging, at 2 µM; inhibition: stronger effect = higher value; nuclei count: measured here: cell number, toxicity.
Assay [2] in a line: DUSP6 inhibitors restoring Erk phosphorylation by chemical complementation, primary imaging in DUSP6-transfected HeLa (AID 609;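 active = compounds giving at least 50% inhibition in the cell-based MKP-3 phosphatase rescue imaging test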;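 as to inhibition: phospho-Erk level distribution per well compared with pooled transfected vehicle control wells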). To be noted: HeLa MKP-3 transfected, phospho-Erk imaging KS statistic, at 10 µM, cells stimulated with TPA for 15 min.
In assay [3] the target is Dual specificity protein phosphatase 6 (Homo sapiens) (UniProt Q16828). The assay is described as above. To be noted: HeLa MKP-3 transfected, phospho-Erk imaging KS statistic; at 10 µM; stronger effect = higher value; cells stimulated with TPA for 15 min.
Dual specificity protein phosphatase 6 (Homo sapiens), sequence (Q16828 whole entry, looked up): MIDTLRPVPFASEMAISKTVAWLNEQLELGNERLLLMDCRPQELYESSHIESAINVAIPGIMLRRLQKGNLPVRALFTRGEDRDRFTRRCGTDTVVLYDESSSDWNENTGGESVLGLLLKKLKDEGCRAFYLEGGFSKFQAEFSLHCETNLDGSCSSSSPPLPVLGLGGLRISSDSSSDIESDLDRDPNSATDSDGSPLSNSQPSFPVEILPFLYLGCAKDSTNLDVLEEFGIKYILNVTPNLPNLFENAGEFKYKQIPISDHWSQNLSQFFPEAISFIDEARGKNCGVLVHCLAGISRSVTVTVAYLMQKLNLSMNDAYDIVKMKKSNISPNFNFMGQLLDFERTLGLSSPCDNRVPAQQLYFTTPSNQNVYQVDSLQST
The target of assay [4] is Voltage-gated potassium channel subunit beta-2 (Rattus norvegicus) (UniProt P62483). The experiment in a line: KvBeta enzyme negative modulators, primary screen, biochemical, NADPH fluorescence (AID 622;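 active = fluorescence slope higher than the sample average by over 3 SD, cut at about -0.22 in these data, passing the limit was not always enough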;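 also: slope of raw intensity against log time taken from 70 to 1610 s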). Conditions: recombinant KvBeta, 4-cyanobenzaldehyde reduction, at 10 µM, stronger effect = higher value.
Voltage-gated potassium channel subunit beta-2 (Rattus norvegicus), sequence (P62483 whole entry, looked up): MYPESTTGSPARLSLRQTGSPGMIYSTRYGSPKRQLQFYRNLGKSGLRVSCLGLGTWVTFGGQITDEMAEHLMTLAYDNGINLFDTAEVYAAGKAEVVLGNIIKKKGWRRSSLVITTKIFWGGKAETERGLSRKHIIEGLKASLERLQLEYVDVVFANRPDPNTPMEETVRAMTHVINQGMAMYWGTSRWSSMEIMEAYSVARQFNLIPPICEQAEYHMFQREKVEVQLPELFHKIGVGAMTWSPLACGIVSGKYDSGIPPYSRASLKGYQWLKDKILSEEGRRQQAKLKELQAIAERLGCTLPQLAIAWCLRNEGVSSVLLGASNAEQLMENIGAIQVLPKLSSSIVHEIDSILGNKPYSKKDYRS
For assay [5] the target is unchanged. The experiment in a line: KvBeta positive modulators, primary screen, biochemical, NADPH fluorescence (AID 623).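 Also: fluorescence intensity change per second fitted from 20 to 320 s.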 Conditions: Recombinant KvBeta, NADPH fluorescence decrease slope, 10 min; at 10 µM; stronger effect = lower value.
Assay [6] concerns the target Muscarinic acetylcholine receptor M4 (Homo sapiens) (UniProt P08173). The experiment in a line: compounds altering M4/GIRK thallium flux, either direction, primary screen, M4 allosteric agonist project, cell-based, HEK293 M4/GIRK, BTC-AM (AID 625;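 active = fluorescence slope after compound addition differing from the mean of all tested samples at 99.7% confidence, mostly higher but some lower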;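 also: thallium influx through GIRK channels coupled to M4 in HEK293 cells with BTC-AM dye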). Conditions: at 10 µM, actives lie on both sides.
A short description of assay [7]: inhibitors of larval lipid processing in zebrafish, primary screen, whole organism, PED6 fluorescence, gall bladder and intestine (AID 686;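 active = a full or partial loss of lipid-probe fluorescence in the fish gall bladder, intestine or both, judged by eye; inactive = no fluorescence loss, or compound toxic to the fish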;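 also: larvae 5 to 7 days old with five fish per well; signal comes from phospholipase A2 cleavage of quenched PED6 carried via bile; overnight exposure to compound and PED6 before scoring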). Conditions: Zebrafish larvae PED6 lipid processing, fluorescence scoring; screened at 20 µM (by protocol).
Assay [8] can be described thus: inhibitors of Chlamydomonas gravitaxis, primary screen, whole organism, Chlamydomonas reinhardtii, WT vs cilia-less mutant, absorbance, 96-well (AID 463189;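 active = inhibition at or above 50% relative to wild type and mutant plate controls; inactive = inhibition below 50%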;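 also: 0% = wild type cc124 cells in DMSO and 100% = ciliumless bld1 mutant cells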). Conditions: OD600 absorbance, 2 days, at 10 µM, stronger effect = higher value.
Setting [9] is: measured here: cell density z-score.
The mark [10] stands for this setting: measured here: nuclear c-Myc green intensity z-score.
The mark [11] stands for this setting: measured here: nuclear pErk red intensity z-score, stronger effect = higher value.

Muscarinic acetylcholine receptor M4 (Homo sapiens), sequence (P08173 whole entry, looked up): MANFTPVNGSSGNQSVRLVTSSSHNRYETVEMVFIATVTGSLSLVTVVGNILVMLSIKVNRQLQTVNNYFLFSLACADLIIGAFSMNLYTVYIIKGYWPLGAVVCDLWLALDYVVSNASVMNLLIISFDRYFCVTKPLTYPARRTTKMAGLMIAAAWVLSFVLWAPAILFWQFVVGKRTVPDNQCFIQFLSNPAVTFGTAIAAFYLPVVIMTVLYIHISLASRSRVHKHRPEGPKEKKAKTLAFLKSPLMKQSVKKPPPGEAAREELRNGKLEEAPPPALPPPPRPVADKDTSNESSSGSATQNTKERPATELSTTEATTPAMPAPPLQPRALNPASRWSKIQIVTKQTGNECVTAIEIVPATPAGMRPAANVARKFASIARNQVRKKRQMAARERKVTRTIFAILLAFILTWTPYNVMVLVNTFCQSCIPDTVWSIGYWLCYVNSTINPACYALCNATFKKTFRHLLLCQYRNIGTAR

For the molecule `COc1ccc(Cn2ccnc2)cc1Br`, the inhibition in assay [1] was -47% (inactive); in assay [3], 18.9% (inactive); in assay [8] it was 109% (active). In addition, the nuclei count in assay [1] came to 141%. The z-score in assay [2] (setting [9]) was -0.527; in assay [2] (setting [10]), 1.89; in assay [2] (setting [11]), -0.19. For the same molecule, the fluorescence slope in assay [4] was -0.302 (inactive); in assay [6], 0.00733 (inactive). In assay [5], the NADPH fluorescence slope is 1.1e-06 (inactive). In addition, in assay [7], the molecule was classed as inactive.

As for `O=C(NCCO)C1(c2ccccc2)CCCC1`, the inhibition in assay [1] is -0.2% (inactive); in assay [3], 20.8% (inactive); in assay [8], -4.89% (inactive). In assay [1], the nuclei count was 87.4%. The figures for the z-score in assay [2] (setting [9]), in assay [2] (setting [10]) and in assay [2] (setting [11]) were -1.49, 2.28 and -1.5, respectively. For the same molecule, the fluorescence slope in assay [4] was -0.406 (inactive); in assay [6], 0.00732 (inactive). In assay [5], the NADPH fluorescence slope is -8.2e-06 (inactive). In addition, in assay [7], the result was inactive.

Take `COc1cccc(C(=O)OCCN(C)C(C)(C)C)c1`: the inhibition in assay [1] was -23.7% (inactive); in assay [3] it was 17% (inactive); in assay [8] it was 31.9% (inactive). This molecule gave a nuclei count in assay [1] of 128%. Further, the z-score is 0.369 in assay [2] (setting [9]), 1.71 in assay [2] (setting [10]) and -0.0558 in assay [2] (setting [11]). For the same molecule, the fluorescence slope in assay [4] was -0.414 (inactive); in assay [6] it was 0.00557 (inactive). Also, in assay [5], the NADPH fluorescence slope was -3.4e-05 (inactive). Moreover, the molecule was called inactive in assay [7].

Turning to `CCOC(=O)c1ccc(NCC(O)COc2ccccc2)cc1` (centres undefined), the inhibition is -60.3% (inactive) in assay [1], 3.66% (inactive) in assay [3] and 3.53% (inactive) in assay [8]. For the same molecule, in assay [1], the nuclei count amounted to 138%. Also, the z-score in assay [2] (setting [9]) was 1.4; in assay [2] (setting [10]) it was -0.621; in assay [2] (setting [11]), -0.757. Moreover, the results for the fluorescence slope in assay [4] and in assay [6] were -0.343 (inactive) and 0.00673 (inactive), respectively. Further, in assay [5], the NADPH fluorescence slope was -1.2e-05 (inactive). Moreover, the result in assay [7] was inactive.

As to `O=c1/c(=C/c2ccccn2)sc2n1CN(c1ccccc1)CN=2`, the inhibition in assay [1] was 15.3% (inactive); in assay [3], 34.2% (inactive); in assay [8] it was 32% (inactive). This molecule also displayed a nuclei count in assay [1] of 137%. Besides, the z-score in assay [2] (setting [9]) is 0.878; in assay [2] (setting [10]), 0.58; in assay [2] (setting [11]), -0.986. Further, the values for the fluorescence slope in assay [4] and in assay [6] were -0.4 (inactive) and 0.00773 (inactive), respectively. Further, the NADPH fluorescence slope in assay [5] is -4.8e-05 (inactive). Also, the result in assay [7] was inactive.

For the molecule `O=C(Oc1oc(-c2ccco2)nc1C=Nc1ccccc1)c1ccoc1`, the inhibition in assay [1] was -72% (inactive); in assay [3] it was 15.1% (inactive); in assay [8] it was 8.33% (inactive). This molecule had a nuclei count in assay [1] of 165%. Moreover, the z-score in assay [2] (setting [9]) was 1.16; in assay [2] (setting [10]), -0.161; in assay [2] (setting [11]) it was 0.106. Besides, the fluorescence slope in assay [4] was -0.402 (inactive); in assay [6] it was 0.00635 (inactive). Also, the NADPH fluorescence slope in assay [5] was -4.5e-05 (inactive). Further, the molecule was classed as inactive in assay [7].

Turning to `CN(C)/C=C1\N=C(c2cccs2)OC1=O`, the inhibition in assay [1] was -85.3% (inactive); in assay [3], 1.75% (inactive); in assay [8] it was 26.8% (inactive). In assay [1], this molecule showed a nuclei count of 178%. Also, the z-score in assay [2] (setting [9]) is -0.766; in assay [2] (setting [10]) it was -0.714; in assay [2] (setting [11]) it was 0.335. Also, the values for the fluorescence slope in assay [4] and in assay [6] were -0.406 (inactive) and 0.00407 (inactive), respectively. In addition, in assay [5], the NADPH fluorescence slope was -4e-05 (inactive). Besides, in assay [7], the call was inactive.

Regarding `O=P(Cc1nnco1)(c1ccccc1)c1ccccc1`, the inhibition in assay [1] is 0.9% (inactive); in assay [3] it was -3.98% (inactive); in assay [8] it was -3.84% (inactive). Also, the nuclei count in assay [1] is 176%. Also, the z-score in assay [2] (setting [9]) is 0.578; in assay [2] (setting [10]), -1.79; in assay [2] (setting [11]) it was 0.749. Also, the fluorescence slope is -0.431 (inactive) in assay [4] and 0.00527 (inactive) in assay [6]. The NADPH fluorescence slope in assay [5] was -5.1e-05 (inactive). In addition, the molecule was classed as inactive in assay [7].

On to `Clc1ccc2nc(N3CCNCC3)nc(-c3ccccc3)c2c1`, for which the inhibition was 14.5% (inactive) in assay [1], 7.48% (inactive) in assay [3] and 151% (active) in assay [8]. The nuclei count in assay [1] is 144%. The z-score in assay [2] (setting [9]) is 0.81; in assay [2] (setting [10]) it was -0.0975; in assay [2] (setting [11]), 1.71. Also, the fluorescence slope in assay [4] was -0.23 (inactive); in assay [6] it was 0.00627 (inactive). In addition, the NADPH fluorescence slope in assay [5] was -6.4e-06 (inactive). For the same molecule, the call in assay [7] was inactive.

Consider `CN1CC(=O)Nc2ccc(F)cc2C1=O`, for which the inhibition is -12.8% (inactive) in assay [1], 7.48% (inactive) in assay [3] and -6.78% (inactive) in assay [8]. This molecule also showed a nuclei count in assay [1] of 108%. In addition, the z-score in assay [2] (setting [9]) was -0.408; in assay [2] (setting [10]), 1.54; in assay [2] (setting [11]), -1.19. In addition, the values for the fluorescence slope in assay [4] and in assay [6] were -0.414 (inactive) and 0.0056 (inactive), respectively. Besides, the NADPH fluorescence slope in assay [5] was -5.5e-06 (inactive). Moreover, the molecule was called inactive in assay [7].

With `COCCN(Cc1ccccc1)P(=O)(O)c1ccccc1OCC(=O)O`, the inhibition is -21.2% (inactive) in assay [1], 15.1% (inactive) in assay [3] and 19.2% (inactive) in assay [8]. In assay [1], this molecule had a nuclei count of 151%. Besides, the results for the z-score in assay [2] (setting [9]), in assay [2] (setting [10]) and in assay [2] (setting [11]) were 1.19, -1.67 and 0.944, respectively. Also, the values for the fluorescence slope in assay [4] and in assay [6] were -0.446 (inactive) and 0.00543 (inactive), respectively. Also, in assay [5], the NADPH fluorescence slope is -4.4e-05 (inactive). Also, the result in assay [7] was inactive.

Take `CCn1cc(/C=N/O)c(C)n1`: the inhibition was -98.3% (inactive) in assay [1], 13.2% (inactive) in assay [3] and 17.2% (inactive) in assay [8]. The molecule also gave a nuclei count in assay [1] of 153%. In addition, the results for the z-score in assay [2] (setting [9]), in assay [2] (setting [10]) and in assay [2] (setting [11]) were 1.83, -0.528 and -0.0353, respectively. Also, the fluorescence slope was -0.345 (inactive) in assay [4] and 0.00667 (inactive) in assay [6]. In addition, the NADPH fluorescence slope in assay [5] was -3.9e-05 (inactive). In addition, the call in assay [7] was inactive.

For the molecule `CC1(C)CC(=O)C(C=N)=C(O)C1`, the inhibition in assay [1] was -29.4% (inactive); in assay [3], -3.98% (inactive); in assay [8] it was 3.24% (inactive). The nuclei count in assay [1] came out at 169%. The results for the z-score in assay [2] (setting [9]), in assay [2] (setting [10]) and in assay [2] (setting [11]) were -0.419, -0.908 and 0.177, respectively. In addition, the fluorescence slope in assay [4] is -0.384 (inactive); in assay [6], 0.00587 (inactive). Also, the NADPH fluorescence slope in assay [5] was -3.8e-05 (inactive). For the same molecule, in assay [7], the molecule was called inactive.

On to `CCCc1nnc(SCc2ccc(OCC)cc2)n1N`, for which the inhibition is -86% (inactive) in assay [1], 7.48% (inactive) in assay [3] and 28.9% (inactive) in assay [8]. In assay [1], this molecule gave a nuclei count of 147%. Moreover, the z-score in assay [2] (setting [9]) was -0.133; in assay [2] (setting [10]), 1.35; in assay [2] (setting [11]) it was 1.37. In addition, the fluorescence slope in assay [4] is -0.421 (inactive); in assay [6], 0.00481 (inactive). The NADPH fluorescence slope in assay [5] was -1.6e-05 (inactive). Further, in assay [7], the molecule was called inactive.
